In the supplement of paper PMC4237247:

These molecules were tested on HeLa (assay: percent cells in G1/S phase; higher = more G1/S content). Conditions: 10 µM; 20 h; hit class: G2/M-phase inhibitor.
Procedure: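 HTS of 79,827 drug-like compounds at 10 uM. HeLa cells in 384-well plates were treated for 20 h, fixed, stained with Vybrant DyeCycle Green and scanned on an Acumen eX3 cytometer to give per-well cell cycle profiles. Only G2/M hits (>=67% G2/M) are listed.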

Row | Structure (SMILES) | percent cells in G1/S phase
1 | CC(=O)O[C@H]1C(=O)[C@@]2(C)[C@H]([C@H](OC(=O)c3ccccc3)[C@]3(O)C[C@H](OC(=O)[C@H](O)[C@@H](NC(=O)c4ccccc4)c4ccccc4)C(C)=C1C3(C)C)[C@]1(OC(C)=O)CO[C@@H]1C[C@@H]2O [Paclitaxel] | 16.5%
2 | CC(=O)Nc1ccc(Nc2nc(-c3c(C)nc4ccccn34)cs2)cc1 | 14.3%
3 | COc1ccc(/C=C/c2ccc3cccc(O)c3n2)cc1C | 22.4%
4 | O=C(CSc1nc2ccc([N+](=O)[O-])cc2s1)c1ccc(Cl)cc1 | 22.6%
5 | COC(=O)Nc1nc2cc(Sc3ccccc3)ccc2[nH]1 [Fenbendazole] | 26.3%
6 | COc1ccccc1NC1=CC(=O)CC(c2ccccc2)C1 (centres undefined) | 21.6%
7 | O=C(O)c1ccccc1SC1CC(=O)N(c2ccc(Br)cc2)C1=O (centres undefined) | 17.9%
8 | COc1cc(NS(=O)(=O)c2ccc(NC(C)=O)cc2)c(OC)cc1Cl | 23.2%
9 | COC(=O)Nc1nc2cc(C(=O)c3ccccc3)ccc2[nH]1 [Mebendazole] | 22.1%
10 | O=c1[nH]c(/C=C/c2ccccc2)nc2ccccc12 | 24.1%
11 | O=c1[nH]c(/C=C/c2ccccc2F)nc2ccccc12 | 19.2%
12 | CCN(CC)CCN1C(=O)C(=O)C(=C(O)c2ccccc2)C1c1ccccc1F (centres undefined) | 20.9%
13 | COC(=O)Nc1nc2ccc(SC(C)C)cc2[nH]1 [Methiazole] | 19.6%
14 | COc1cc(-c2onc3ccc(Cl)cc23)cc(OC)c1OC | 15.6%
